In ChEMBL document CHEMBL2218924, “A broad activity screen in support of a chemogenomic map for kinase signalling research and drug discovery” (Biochem J, 2013) one finds residual activity data, which are given here for 16 compounds.

The target of assay [1] is T1, Testis-specific serine/threonine-protein kinase 1 (Homo sapiens) (UniProt Q9BXA7).
T1 sequence (whole entry): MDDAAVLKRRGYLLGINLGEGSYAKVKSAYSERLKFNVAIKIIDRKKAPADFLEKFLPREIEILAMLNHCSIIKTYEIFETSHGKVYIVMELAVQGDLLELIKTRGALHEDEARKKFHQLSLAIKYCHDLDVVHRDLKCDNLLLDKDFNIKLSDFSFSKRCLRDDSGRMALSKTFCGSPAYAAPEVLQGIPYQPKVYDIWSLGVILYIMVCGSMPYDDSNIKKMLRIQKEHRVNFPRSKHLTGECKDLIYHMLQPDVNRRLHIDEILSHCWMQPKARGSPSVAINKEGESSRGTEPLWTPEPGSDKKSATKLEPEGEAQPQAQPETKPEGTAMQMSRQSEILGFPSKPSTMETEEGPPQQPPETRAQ
As to conditions: at 1 µM.

Assay [2] addresses T1, Testis-specific serine/threonine-protein kinase 1 (Homo sapiens). The conditions noted are these: at 10 µM.
Assay [3] addresses T2, Testis-specific serine/threonine-protein kinase 2 (Homo sapiens) (UniProt Q96PF2).
T2 sequence (whole entry): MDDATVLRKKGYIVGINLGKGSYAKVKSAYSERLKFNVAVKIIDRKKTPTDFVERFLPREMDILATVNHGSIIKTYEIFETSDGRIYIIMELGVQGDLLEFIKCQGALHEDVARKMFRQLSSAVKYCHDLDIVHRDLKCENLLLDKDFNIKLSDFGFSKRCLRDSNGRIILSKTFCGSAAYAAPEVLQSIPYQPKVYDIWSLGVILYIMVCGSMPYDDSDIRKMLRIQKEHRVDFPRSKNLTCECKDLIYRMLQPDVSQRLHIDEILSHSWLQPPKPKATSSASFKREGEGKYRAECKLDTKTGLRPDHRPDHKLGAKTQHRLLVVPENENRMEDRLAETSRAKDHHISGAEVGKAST
The conditions noted are these: at 10 µM.

Assay [4] addresses T3, Tyrosine-protein kinase Tec (Homo sapiens) (UniProt P42680).
T3 sequence (whole entry): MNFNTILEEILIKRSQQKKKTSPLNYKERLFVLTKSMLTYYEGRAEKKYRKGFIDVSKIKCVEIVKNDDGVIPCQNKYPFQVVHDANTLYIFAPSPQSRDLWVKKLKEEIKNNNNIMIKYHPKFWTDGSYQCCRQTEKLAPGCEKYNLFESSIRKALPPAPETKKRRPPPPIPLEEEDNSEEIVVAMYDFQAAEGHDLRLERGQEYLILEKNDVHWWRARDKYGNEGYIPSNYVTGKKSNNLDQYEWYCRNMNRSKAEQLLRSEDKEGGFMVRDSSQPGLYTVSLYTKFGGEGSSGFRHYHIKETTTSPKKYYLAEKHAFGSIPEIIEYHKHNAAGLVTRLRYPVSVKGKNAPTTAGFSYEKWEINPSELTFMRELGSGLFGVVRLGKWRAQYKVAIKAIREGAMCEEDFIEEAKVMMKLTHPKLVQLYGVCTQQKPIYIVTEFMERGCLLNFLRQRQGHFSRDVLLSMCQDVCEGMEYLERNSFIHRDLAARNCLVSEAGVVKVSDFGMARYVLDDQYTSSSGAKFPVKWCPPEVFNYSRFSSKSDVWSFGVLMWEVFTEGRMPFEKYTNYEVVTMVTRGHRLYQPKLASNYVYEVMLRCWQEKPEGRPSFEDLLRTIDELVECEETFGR
As to conditions: at 1 µM.

In assay [5] the target is T3, Tyrosine-protein kinase Tec (Homo sapiens). The conditions noted are these: at 10 µM.
Assay [6] deals with High affinity nerve growth factor receptor (Homo sapiens) (UniProt P04629). As to conditions: at 1 µM.
The target is the same in assay [7]. The conditions noted are these: at 10 µM.
Assay [8] deals with BDNF/NT-3 growth factors receptor (Homo sapiens) (UniProt Q16620). The conditions noted are these: at 1 µM.
Assay [9] addresses Angiopoietin-1 receptor (Homo sapiens) (UniProt Q02763). The conditions noted are these: at 1 µM.
Assay [10] has the same target. The conditions noted are these: at 10 µM.

Sequence of BDNF/NT-3 growth factors receptor (Homo sapiens) (Q16620 32-822 limits assumed): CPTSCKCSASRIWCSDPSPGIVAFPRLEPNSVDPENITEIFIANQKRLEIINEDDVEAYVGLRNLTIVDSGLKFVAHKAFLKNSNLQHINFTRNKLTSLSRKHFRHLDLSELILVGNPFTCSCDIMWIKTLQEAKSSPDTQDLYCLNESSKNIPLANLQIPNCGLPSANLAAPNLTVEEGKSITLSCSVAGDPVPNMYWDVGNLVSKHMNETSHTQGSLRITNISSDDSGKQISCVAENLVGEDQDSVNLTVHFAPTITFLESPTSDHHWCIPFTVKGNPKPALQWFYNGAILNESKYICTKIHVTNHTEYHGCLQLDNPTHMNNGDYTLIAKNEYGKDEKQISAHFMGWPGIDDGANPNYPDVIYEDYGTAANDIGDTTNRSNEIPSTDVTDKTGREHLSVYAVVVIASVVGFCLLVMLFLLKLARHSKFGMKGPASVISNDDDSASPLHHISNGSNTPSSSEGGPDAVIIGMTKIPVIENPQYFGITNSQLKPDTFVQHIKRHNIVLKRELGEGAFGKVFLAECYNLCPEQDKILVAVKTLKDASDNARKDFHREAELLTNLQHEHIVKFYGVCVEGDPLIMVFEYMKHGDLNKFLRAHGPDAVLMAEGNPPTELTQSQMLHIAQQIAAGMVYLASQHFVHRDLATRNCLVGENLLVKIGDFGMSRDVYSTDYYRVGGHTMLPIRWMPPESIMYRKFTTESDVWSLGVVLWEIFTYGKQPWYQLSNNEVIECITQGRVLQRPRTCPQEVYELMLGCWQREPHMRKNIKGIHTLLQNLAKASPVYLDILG
Sequence of Angiopoietin-1 receptor (Homo sapiens) (Q02763 whole entry): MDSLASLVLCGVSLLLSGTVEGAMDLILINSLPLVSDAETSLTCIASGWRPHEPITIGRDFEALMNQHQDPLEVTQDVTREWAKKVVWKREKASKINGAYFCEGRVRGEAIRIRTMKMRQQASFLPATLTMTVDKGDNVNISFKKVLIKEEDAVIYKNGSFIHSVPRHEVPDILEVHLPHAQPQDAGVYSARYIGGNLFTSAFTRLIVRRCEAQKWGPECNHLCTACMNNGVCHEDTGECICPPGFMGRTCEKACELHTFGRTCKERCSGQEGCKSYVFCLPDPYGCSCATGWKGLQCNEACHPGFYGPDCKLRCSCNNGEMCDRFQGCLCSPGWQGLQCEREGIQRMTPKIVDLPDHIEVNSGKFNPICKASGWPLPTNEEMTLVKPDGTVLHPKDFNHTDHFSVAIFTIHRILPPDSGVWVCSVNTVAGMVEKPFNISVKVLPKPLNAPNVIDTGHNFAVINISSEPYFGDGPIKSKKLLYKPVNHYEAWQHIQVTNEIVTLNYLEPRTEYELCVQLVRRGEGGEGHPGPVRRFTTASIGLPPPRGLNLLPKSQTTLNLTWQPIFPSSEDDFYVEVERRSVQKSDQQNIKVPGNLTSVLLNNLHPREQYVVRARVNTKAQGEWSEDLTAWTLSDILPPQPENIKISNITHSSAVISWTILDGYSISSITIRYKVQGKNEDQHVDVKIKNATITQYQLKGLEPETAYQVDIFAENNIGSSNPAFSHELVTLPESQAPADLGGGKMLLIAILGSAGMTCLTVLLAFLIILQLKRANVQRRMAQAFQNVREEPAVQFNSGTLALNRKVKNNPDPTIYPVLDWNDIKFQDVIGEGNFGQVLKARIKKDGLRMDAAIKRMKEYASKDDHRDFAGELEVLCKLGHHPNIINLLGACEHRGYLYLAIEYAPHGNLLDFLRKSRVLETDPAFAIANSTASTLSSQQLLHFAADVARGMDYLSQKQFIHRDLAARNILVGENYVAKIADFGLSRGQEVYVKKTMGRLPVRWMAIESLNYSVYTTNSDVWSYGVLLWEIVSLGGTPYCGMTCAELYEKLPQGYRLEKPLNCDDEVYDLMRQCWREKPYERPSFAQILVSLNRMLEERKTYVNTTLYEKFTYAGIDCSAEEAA
Sequence of High affinity nerve growth factor receptor (Homo sapiens) (P04629 33-796 limits assumed): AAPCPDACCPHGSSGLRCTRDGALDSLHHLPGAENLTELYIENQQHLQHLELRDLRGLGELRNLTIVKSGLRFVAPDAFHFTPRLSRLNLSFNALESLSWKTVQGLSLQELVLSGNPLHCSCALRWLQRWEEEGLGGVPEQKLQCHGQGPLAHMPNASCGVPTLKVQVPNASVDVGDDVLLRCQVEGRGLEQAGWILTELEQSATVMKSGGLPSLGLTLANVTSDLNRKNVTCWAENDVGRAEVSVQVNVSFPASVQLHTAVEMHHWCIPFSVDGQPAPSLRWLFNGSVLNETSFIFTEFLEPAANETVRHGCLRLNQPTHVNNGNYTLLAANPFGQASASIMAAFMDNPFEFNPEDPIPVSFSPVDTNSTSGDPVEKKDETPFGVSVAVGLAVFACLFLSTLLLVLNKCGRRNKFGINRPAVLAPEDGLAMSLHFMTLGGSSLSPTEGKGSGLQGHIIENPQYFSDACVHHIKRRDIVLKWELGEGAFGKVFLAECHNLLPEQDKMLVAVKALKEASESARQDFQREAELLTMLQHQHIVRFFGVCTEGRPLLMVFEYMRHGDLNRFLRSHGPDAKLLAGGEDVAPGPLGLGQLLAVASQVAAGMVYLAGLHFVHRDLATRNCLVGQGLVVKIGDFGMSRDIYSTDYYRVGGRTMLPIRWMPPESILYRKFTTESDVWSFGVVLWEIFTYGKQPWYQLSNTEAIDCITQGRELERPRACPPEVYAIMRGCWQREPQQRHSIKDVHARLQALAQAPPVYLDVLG

On to `Cn1c2ccccc2c2c3c(c4c5ccccc5n(CCC#N)c4c21)CNC3=O`, for which the residual activity was determined as 12% in assay [1]; 10% in assay [2]; 40% in assay [3]; 4% in [4]; 9% in [5]; 0% in [6]. Besides, the values for the residual activity in assay [7] and in assay [8] were -1% and 44%, respectively.
With `COc1cc2nccc(Oc3ccc(NC(=S)NC(=O)c4ccccc4C)cc3)c2cc1OC`, the residual activity was 93% in assay [1]; 76% in assay [2]; 81% in assay [3]; 79% in assay [4]; 36% in [5]; 33% in [9]. For the same compound, the residual activity was 13% in [10], 44% in assay [6], -1% in [7] and 54% in [8].
On to `O=c1cc(N2CCOCC2)oc2c1ccc1ccccc12`, for which the residual activity was 101% in assay [1]; 82% in assay [2]; 78% in [3]; 93% in [4]; 96% in assay [5]; 81% in assay [9]. Besides, the residual activity came out at 97% in assay [10] and 106% in assay [6].
For the compound `CN(C)S(=O)(=O)c1ccc2c(c1)/C(=C/c1cc3c([nH]1)CCCC3)C(=O)N2`, the residual activity in [1] turned out to be 91%; in assay [2], 73%; in assay [4] it was 86%; in assay [5], 80%; in [9] it was 45%; in assay [10] it was 51%. Also, the results for the residual activity in [6], in [7] and in [8] were -2%, -1% and 4%, respectively.
For `NCCNc1ncc(C(N)=O)c(Nc2cccc(C(F)(F)F)c2)n1`, the residual activity in [1] was 56%; in assay [2] it was 10%; in assay [9] it was 100%; in assay [10], 49%; in assay [8], 47%.
In the case of `O=C(O)/C=C/c1cc(Br)c(Br)c(Br)c1Br`, the residual activity amounted to 81% in assay [1]; 99% in assay [2]; 102% in assay [3]; 94% in assay [4]; 96% in [5]; 99% in [9]. In addition, the residual activity in assay [10] stood at 89%; in [8], 109%.
Take `O=C1NC(=O)C(c2c[nH]c3ccccc23)=C1c1c[nH]c2ccccc12`: the residual activity in assay [6] stood at 58%; in [7] it was 8%; in assay [8], 29%.
In the case of `NC(=O)c1cccc(-c2cc(Nc3ccc(OC(F)(F)F)cc3)ncn2)c1`, the residual activity in assay [7] stood at 65%.
With `COc1cc2ncnc(Nc3cccc(Cl)c3)c2cc1OC`, the residual activity is 80% in assay [2]; 43% in assay [5]; 111% in assay [9]; 83% in assay [10]; 88% in [6]; 55% in assay [7]. In assay [8], the residual activity worked out at 50%.
On to `O=c1cc(N2CCOCC2)oc2c(-c3ccccc3)cccc12`, for which the residual activity in [3] turned out to be 68%; in [9], 71%; in assay [10], 64%; in assay [6], 79%; in assay [7], 71%.
Turning to `N#C/C(=C1/Nc2ccccc2S1)c1ccnc(NCCc2cccnc2)n1`, the residual activity in assay [3] came out at 68%; in assay [4], 79%; in assay [5], 17%; in assay [6] it was 56%; in assay [7], 11%; in assay [8], 76%.
`Nc1nccc(-c2c(-c3ccc(F)cc3)ncn2C2CCNCC2)n1`: the residual activity in [5] was determined as 77%; in assay [6] it was 100%; in assay [7] it was 74%; in assay [8], 118%.
For `Cc1cc(C)c(/C=C2\C(=O)Nc3ccccc32)[nH]1`, the residual activity in assay [2] was 75%; in assay [4] it was 100%; in assay [9] it was 74%; in assay [10], 82%; in assay [6], 1%; in assay [7] it was 0%. Also, in assay [8], the residual activity was 40%.
As for `O=C(Nc1nc2ccccc2n1CCN1CCOCC1)c1cccc([N+](=O)[O-])c1`, the residual activity in assay [3] stood at 87%; in assay [9] it was 80%; in assay [10], 40%; in assay [6], 20%; in assay [7] it was 29%; in assay [8] it was 46%.
As for `Nc1ncnc2[nH]nc(Nc3ccc(F)cc3)c12`, the residual activity in assay [1] stood at 108%; in [4] it was 82%; in assay [5], 21%; in assay [9] it was 104%; in [10], 79%; in assay [6], 78%. In addition, the residual activity in [7] turned out to be 40%; in assay [8], 123%.
Regarding `CSc1nc(-c2ccc(F)cc2)c(-c2ccnc(NC(C)c3ccccc3)c2)[nH]1` (stereo unspecified), the residual activity in assay [3] is 101%; in assay [5] it was 63%; in assay [9], 91%; in assay [10], 41%; in assay [7], 39%; in assay [8] it was 3%.
